Only some compounds are listed: those with a hit (about 1.7% of all), similar ones and a draw of the others.
PABP1 MLLE inh – inhibitors of PABP1 MLLE–PAM2 peptide binding, primary screen, biochemical, fluorescence polarization, FITC-PAM2, GST-MLLE; inhibition, % at 20 µM; actives 0.36% (n = 360,000); in the data active = inhibition above about 35%, passing the limit was not always enough
eIF4E-4G inh – eIF4E–eIF4G protein interaction inhibitors, primary screen, biochemical, uHTS, TR-FRET, eIF4GI fragment; Eukaryotic translation initiation factor 4E (Mus musculus) + Eukaryotic translation …; TR-FRET eIF4E-eIF4GI(517-606) binding, 2 h; inhibition, % at 21.7 µM; actives 0.37% (n = 220,000); AID 782, 2007;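 active = inhibition above about 30%, limit read from the data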
eIF4H FP inh – human eIF4H binding inhibitors, primary screen, translation initiation inhibitor project, biochemical, uHTS, fluorescence polarization; inhibition, % at 35 µM; actives 0.94% (n = 290,000); eIF4H fluorescence polarization binding assay; Eukaryotic translation initiation factor 4H (Homo sapiens), Q15056;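 note: calls also rest on retests at 20 µM and on dose response follow-up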
PABP FP inh – PABP poly(A) RNA binding inhibitors, primary screen, biochemical, fluorescence polarization, uHTS; Polyadenylate-binding protein 1 (Homo sapiens), P11940; actives 1% (n = 290,000); calls only at 35 µM;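 note: calls also rest on retests at 20 µM and on dose response follow-up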
EBV gp42 inh – Epstein-Barr virus gp42 inhibitors, primary screen, biochemical, uHTS, fluorescence polarization; inhibition, % (tested at 21.74 µM); Fluorescence polarization binding assay, mP read-out; actives 0.42% (n = 220,000); Glycoprotein 42 (Epstein-Barr virus (strain AG876)), Q1HVG2; in the data active = inhibition above about 50%
Target sequence (Q1HVG2 whole entry, looked up): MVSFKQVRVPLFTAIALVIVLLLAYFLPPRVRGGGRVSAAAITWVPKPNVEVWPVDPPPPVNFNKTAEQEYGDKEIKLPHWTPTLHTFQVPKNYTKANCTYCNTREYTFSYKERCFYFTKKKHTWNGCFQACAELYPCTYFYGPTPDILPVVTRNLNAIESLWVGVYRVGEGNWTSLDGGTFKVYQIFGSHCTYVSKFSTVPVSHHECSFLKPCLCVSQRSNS
Numbers stand for hits; 0 = inactive; ? = inconclusive; - = not tested or not shown; + = active, no number; [ ] = dose if it differs, or a comment. Unless noted, the rule behind the calls is not given here.

SMILES | PABP1 MLLE inh | eIF4E-4G inh | eIF4H FP inh | PABP FP inh | EBV gp42 inh
N#Cc1c(N)sc(=S)c2c1CCN(Cc1ccccc1)C2 | - | 0 | ? | 0 | 84
CCOC(=O)c1ccc2[nH]c3c(c2c1)CN(C)CC3 | 0 | 0 | 0 | 0 | 0
C=C(C)C(=O)Nc1cccc(C2=NOC3(C2)C[C@H](C(N)=O)N(C(=O)CC)C3)c1 (some centres not stated) | 0 | 0 | 92 | 0 | 0
Cc1nonc1NC(=O)CSc1nc2ccccc2o1 | 0 | - | 83.3 | + | -
O=C(O)CCNc1cc(N2CCN(C(=O)c3ccco3)CC2)c2noc3c2c1C(=O)c1ccccc1-3 | 0 | - | 101 | + | -
Cc1c(Cl)cccc1NS(=O)(=O)c1ccc2c(c1)C1C=CCC1C(c1ccc(C(=O)O)cc1)N2 (configuration not stated) | 0 | 50 | 0 | 0 | 79
C/C(N)=C(/C#N)C(=O)COC(=O)c1ccc(NC(N)=O)cc1 | 0 | 0 | 0 | 0 | 0
S=c1[nH]nc(-c2cc(-c3ccco3)[nH]n2)n1-c1cccc2ccccc12 | 0 | 0 | ? | ? | 0
Cc1nc(S/C(=C\c2ccc(OCc3ccccc3Cl)cc2)C(=O)O)n[nH]1 | 0 | 0 | 0 | 0 | 0
O=C(/C=C\c1ccco1)Nc1cc([N+](=O)[O-])ccc1F | 0 | 0 | 0 | 0 | 0
COC/C=C/C1=CC2=CC(=O)C(C)(OC(=O)c3ccco3)C(=O)C2=CO1 (configuration not stated) | - | 0 | ? | ? | 0
COc1cc([C@@H]2[C@H]3CNCC=C3C(C#N)=C(N)C2(C#N)C#N)ccc1OC(C)C | 0 | 0 | 73.3 | + | 0
CC[C@H](C)[C@H](NC(N)=O)C(=O)NCCc1ccc(OC)c(OC)c1 | 0 | 0 | 0 | 0 | 0
CCOC(=O)c1cc(C(=O)c2ccccc2O)cn2c(=O)c3c(C)c(C)sc3nc12 | - | 0 | 73 | 0 | 0
O=c1c2c([N+](=O)[O-])cc([N+](=O)[O-])cc2nc2ccccn12 | 0 | - | 82 | + | -
Clc1ccc(-c2cn3cccnc3n2)cc1Cl | 0 | 0 | 71 | + | 0
Cc1onc(-c2ccccc2)c1C(=O)N/N=C/c1ccc([N+](=O)[O-])s1 | 0 | 0 | 58 | + | 0
C[n+]1ccccc1/C=C1\Sc2ccccc2N1CCO | 0 | - | - | - | -
Cc1nonc1C(=O)N/N=C/c1ccc([N+](=O)[O-])o1 | 0 | 0 | 89 | + | 0
Cc1cc(NS(=O)(=O)c2ccc(NC(=S)NC(=O)c3cccnc3)cc2)no1 | 0 | 0 | 0 | 0 | 0
Cn1cc(/C=C(\C#N)C(=O)Nc2ncc(Cc3ccc(Cl)cc3)s2)c2ccccc21 | 0 | 0 | 63 | + | 0
CCCN(CC(=O)Nc1ccccc1C)C(=O)c1cc2ccccc2oc1=O | 0 | - | - | - | -
O=C1CCCC(O)=C1N=Nc1ccc(C(=O)O)cc1 | 0 | 0 | 102 | + | 0
CCN1CCN(c2cc(N3CCN(C(=O)c4ccco4)CC3)c3c4c(onc24)-c2ccccc2C3=O)CC1 | 0 | - | 94 | + | -
O=C1c2ccc3c4c(ccc(c24)C(=O)N1CCCCO)C(=O)N(CCCCO)C3=O | 63.7 | 0 | ? | 0 | 0
SMILES | PABP1 MLLE inh | eIF4E-4G inh | eIF4H FP inh | PABP FP inh | EBV gp42 inh
Cc1ccc(C(C)C)c(OCc2nc(-c3nonc3N)no2)c1 | 0 | 52.9 | 0 | 0 | 0
CC(NC(=O)Cn1cnc2c1c(=O)n(C)c(=O)n2C)c1ccccc1 (configuration not stated) | 0 | 0 | 0 | + | 0
O=C(O)CCN1C(=O)/C(=C\c2ccncc2)SC1=S | 0 | 0 | 0 | 0 | 0
CCCOc1ccc(NC(=O)c2c(-c3ccccc3)noc2C)cc1 | 0 | 0 | 0 | 0 | 0
CC(CN1CCCCC1)C(=O)NNC(=O)C12CC3CC(CC(C3)C1)C2 (configuration not stated) | 0 | 0 | 0 | 0 | 0
COc1ccccc1-c1csc(C(C)(NC(C)=O)c2ccccc2)n1 (configuration not stated) | 0 | - | - | - | -
Cc1c(C#N)c(NC(=O)CCl)n(Cc2cccs2)c1C | 0 | 0 | 74 | + | 0
Cc1c(O)nc2ccccn2c1=O | 0 | 0 | 0 | 0 | 0
Cc1ccc(NS(=O)(=O)c2ccc(OCC(=O)NCC3CCCO3)cc2)cc1 (configuration not stated) | 0 | 0 | 0 | 0 | 0
O=C(CSc1ccsc1[N+](=O)[O-])N1CCN(c2ccccc2)CC1 | 0 | 0 | 0 | 0 | 0
COc1ccc(NC(=O)Nc2cccc3c2O[C@H](CN(C)C(=O)NC(C)C)[C@@H](C)CN([C@H](C)CO)C3=O)cc1 | 0 | - | - | - | -
COc1c2c(c(OC)c3c1c(=O)c1ccccc1n3C)OCO2 | 0 | - | - | - | -
O=C(CCn1c(=S)oc2ccccc21)NC1CCCCCCC1 | 0 | 0 | 0 | 0 | 0
COc1ccc(NS(=O)(=O)c2cccc(C(=O)NNC(=O)c3ccccc3O)c2)cc1 | 0 | - | - | - | -
COc1cc(C2C(c3ccccc3)C(c3cc(OC)cc(=O)o3)C2c2ccccc2)oc(=O)c1 (configuration not stated) | 0 | - | - | - | -
O=C(N/N=C/c1ccc(Cl)cc1Cl)c1ccncc1 | 0 | - | 0 | 0 | -
O=C1OC(c2ccc3c(c2)OCO3)=N/C1=C\c1ccc(C(=O)O)cc1 | 0 | - | 54.9 | 0 | -
O=C(COC(=O)c1cccnc1)NC1CCCc2ccccc21 (configuration not stated) | 0 | 0 | 78 | 0 | 0
COC(=O)c1cc([N+](=O)[O-])c(-n2cncn2)c([N+](=O)[O-])c1 | 0 | 0 | 0 | + | 0
Cc1cc2c(n1-c1ccc(C(=O)O)cc1)CCCCC2 | - | - | 91 | + | -
Cc1ccc(CNc2ncnc3ccc(-c4ccoc4C)cc23)o1 | 0 | - | - | - | -
COc1cc(/C=N/NC(=O)C(=O)NCc2ccco2)ccc1O | 0 | 0 | 0 | 0 | 0
O=C(O)C1OC(Oc2c(-c3ccc(O)c(O)c3)oc3cc(O)cc(O)c3c2=O)C(O)C(O)C1O (configuration not stated) | - | 0 | 76 | + | 0
CCCC1Nc2ccc(C(=O)O)cc2C2C=CCC12 (configuration not stated) | 0 | 0 | 0 | 0 | 0
N/C(=N\c1nc2c(c(=O)[nH]1)CCC2)Nc1ccccc1 | 0 | 0 | 0 | 0 | 0
SMILES | PABP1 MLLE inh | eIF4E-4G inh | eIF4H FP inh | PABP FP inh | EBV gp42 inh
Cc1ccc(-c2nc3ccccc3nc2-c2ccccc2)cc1 | 0 | - | 0 | 0 | -
COc1ccc(C2=CC(=O)C[C@H](c3ccc(OC)cc3)C2)cc1 | 0 | - | - | - | -
COc1ccccc1NC(=O)N1CCc2[nH]c3ccc(F)cc3c2C1 | 0 | 0 | 102 | + | 0
S=C(NNc1cccc(Cl)c1)NC1CCCCC1 | 0 | 0 | 0 | + | 0
Cc1cc(C)n2nc(SCc3cc(=O)oc4cc(O)ccc34)nc2n1 | - | 0 | ? | + | 0
COc1cc(C(=O)N2CCN(c3ccccc3)CC2)c2ccccc2n1 | 0 | - | - | - | -
Cc1cc(NC(=O)CSc2nccn2-c2cccc(Cl)c2)no1 | 69.1 | - | 0 | 0 | -
